SW480 rereplic: DNA re-replication induction in SW480 cells; SW480 DNA re-replication, Hoechst DNA content imaging, 48 h; Potency, µM (doses to about 46.1 µM), for inactives: top-dose re-replication activation, actives largely listed as activators; 340,000 compounds, 1.8% hits; further: % of control where 0% means no effect; nearly all actives have a fitted effect of over 55% in size
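Readout is total intensity of Hoechst-stained nuclei, excited at 405 nm and collected at 500-530 nm. Compound treatment lasted 48 hr at 37 C in 5% CO2 before staining.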
MCF10A rerep: DNA re-replication induction in MCF 10a cells; AID 624296; Potency, µM (top dose mostly 46.1 µM), for inactives: at the top dose activity, positive = re-replication, hits mostly activators; MCF 10A DNA re-replication, Hoechst nuclear intensity, 48 h; 350,000 compounds, 2.9% hits; further: % of control where 0% means no effect; nearly all actives have a fitted effect of over 50% in size
PTAP TSG101 blk: blocks PTAP/TSG101 interaction to inhibit HIV-1 budding. Q99816. Fluorescence polarization, FITC-PTAP peptide / Tsg101 binding. Potency, µM (top dose mostly 115 µM), for inactives: at the top dose activity change, negative = inhibition, hits mostly inhibitors. 340,000 tested, under 10 active. AID 493005; active means well fitted inhibition curve with a large enough effect in the main read-out, with a control signal flat, not every such curve was filed as active; inconclusive means small, poorly fitted or top-dose-only effect, or effect the other way, or a change in a side signal; inactive means no such curve, though single readings can be large or run the other way; further: % of control where 0% means no effect
Target sequence (Q99816 whole entry, looked up): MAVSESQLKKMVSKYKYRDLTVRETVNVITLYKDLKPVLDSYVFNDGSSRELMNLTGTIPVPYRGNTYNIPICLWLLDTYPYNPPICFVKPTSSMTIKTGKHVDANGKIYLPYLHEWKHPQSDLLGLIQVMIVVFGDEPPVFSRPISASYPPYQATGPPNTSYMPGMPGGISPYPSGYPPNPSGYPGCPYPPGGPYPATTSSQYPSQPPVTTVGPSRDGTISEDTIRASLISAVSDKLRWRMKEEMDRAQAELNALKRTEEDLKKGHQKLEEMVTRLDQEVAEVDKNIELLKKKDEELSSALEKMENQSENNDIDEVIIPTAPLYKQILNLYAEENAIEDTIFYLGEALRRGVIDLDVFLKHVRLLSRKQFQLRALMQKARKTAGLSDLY
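Fluorescence anisotropy tracks displacement of a FITC-tagged PTAP peptide (50 nM) from the Tsg101 binding domain (10 uM), following a 20 min room-temperature incubation at pH 7.5.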
KB-V1 MDR tox: KB-V1 MDR subline cytotoxicity. AID 1347076. Potency, µM (titrated, usually from 46.1 µM), hits mostly cytotoxic. 400,000 compounds, 3.4% hits. KB-V1 MDR cells viability, CellTiter-Glo, 72 h; further: on the % scale 0 is the no-effect control and ±100 the full control effect; nearly all actives have a fitted effect of over 60% in size
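Drug-selected KB-V1 cells, grown in DMEM lacking phenol red with 10% FBS, receive compound titrations; after three days at 37 degrees C, surviving cell ATP is quantified by CellTiter-Glo luminescence and responses normalized and curve-fitted.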
KB-3-1 tox: KB-3-1 parental cell cytotoxicity; Potency, µM (series often up to 46.1 µM), usual class: cytotoxic; 400,000 compounds, 1.4% hits; KB-3-1 viability, CellTiter-Glo ATP luminescence, 72 h; further: on the % scale 0 is the no-effect control and ±100 the full control effect; nearly all actives have a fitted effect of over 60% in size
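Cytotoxicity in the drug-sensitive parental line KB-3-1 was scored as loss of CellTiter-Glo luminescence following 72 h incubation with compound. Values come from curve fitting of normalized concentration-response data.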
PINK1 expr mod: modulators of PINK1 expression | PINK1 immunofluorescence, high-content cytometry, 24 h | Potency, µM (highest dose often 76.6 µM), inactives show at the highest dose activation (PINK1 increase), hits mostly activators | 410,000 compounds, 0.2% hits; active means well fitted activation curve with a large enough effect; inconclusive means small, poorly fitted or top-dose-only effect; cell line not stated here; further: % of control where 0% means no effect; nearly all actives have a fitted effect of over 65% in size
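Readout is PINK1 immunofluorescence, quantified alongside mitochondrial, cell and nuclear markers by laser-scanning microplate cytometry. Cells from a stable line were exposed to compound titrations (5 concentrations) for 24 hours, with CCCP controls.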
Active calls of the source: *; i = inactive; ? = inconclusive; / = not tested or not shown; [ ] = remark or other dose. Shown are actives, neighbours in structure and some others; about 6.8% of the full set was active somewhere. Unless noted, the call rests on the fitted dose curve; in most records, active means well fitted curve in the direction sought with a large enough effect; inconclusive means small, poorly fitted or top-dose-only effect, or another doubt; inactive means no such curve, though single readings can be large; an effect the other way counts as inactive or inconclusive. Potency means the concentration at half of the fitted maximal effect.

SMILES	SW480 rereplic	MCF10A rerep	PTAP TSG101 blk	KB-V1 MDR tox	KB-3-1 tox	PINK1 expr mod
Cc1cc(C)c(C(N)=O)c(SCC(=O)c2cc(C)n(-c3cc(C)on3)c2C)n1	?	21µM*	-6%	?	i	8%
C/C(=N\NC(=O)c1ccccn1)c1ccc(Cl)cc1	-8%	-17%	-4%	?	i	-1%
O=C(c1ccco1)N1CCC2(CC1)CN(Cc1cc(C(F)(F)F)cc(C(F)(F)F)c1)C2	/	/	/	/	/	1%
O=C(c1ccc2c(c1)[nH]c(=S)n1c3ccccc3nc21)N1CCN(c2ncccn2)CC1	-11%	9.2µM*	-2%	i	i	2%
CC(C)(C)NCC(=Cc1ccccc1)C(=O)c1ccccc1	5.2µM*	1.8µM*	-2%	?	5.2µM*	-4%
CCC(=O)c1ccc(OCC(=O)N(CC)CC(=O)Nc2ccccc2OC)cc1	-8%	-6%	-1%	16µM*	i	-1%
Cc1cc(N(C)C)cc(C)c1/C=C/c1cc[n+](C)c2ccccc12	/	/	/	i	4.6µM*	/
C=C1C(=O)C=C[C@]2(C)C[C@@H]3OC(=O)[C@](C)(O)[C@H]3C[C@@H]12	?	6.5µM*	-1%	?	?	6%
CCN(Cc1ccc(OC)c(COC)c1)CC1CCCN(CCc2cccc(OC)c2)C1 (stereo not given)	9%	15%	-4%	i	i	6%
CC1=CC(=O)N(c2cccc(C(F)(F)F)c2)C1c1ccc(Cl)cc1 (stereo not given)	23%	?	0%	15µM*	i	-2%[38.3 µM]
O=C(O)c1ccc(N/N=C/c2cn(Cc3ccccc3F)c3ccccc23)cc1	?	21µM*	0%	i	?	1%
CC1(C)Oc2ccc(C(=O)N3CCCC3)cc2N(CC(=O)NCc2ccccc2)C1=O	-2%	-8%	-1%	i	i	-1%
O=C(Cc1csc(Nc2nc(=S)[nH]c3ccccc23)n1)NCCCN1CCN(c2ccccc2F)CC1	18µM*	7.3µM*	2%	15µM*	?	0%
O=C(CN1CCN(S(=O)(=O)c2ccccc2)CC1)Nc1ccccc1C(=O)NC1CC1	-1%	5%	-2%	6.5µM*	i	2%
COc1ccc(-c2nc3sc(CCNC(=O)C(=O)Nc4cc(C)cc(C)c4)c(C)n3n2)cc1	/	/	/	/	/	0%
Cc1nc(NC(=O)/C=C/c2ccccc2)sc1C(=O)Nc1ccccc1	?	21µM*	-5%	i	i	15%
CC(C)(C)c1ccc(C(=O)NCC(=O)OCc2cc(=O)n3nc(C4CC4)sc3n2)cc1	/	/	/	?	i	0%
Cc1ccc(-c2[nH]ncc2/C=N/n2c(C)nc3ccccc3c2=O)cc1	-7%	?	1%	i	i	0%
CCOc1ccc(OCCNC(=O)c2ccc3c(c2)nnn3CC)cc1	-8%	6%	6%	23µM*	i	2%
CC(=O)Nc1cc2c3c(cccc3c1)-c1ccccc1-2	16µM*	2.3µM*	-2%	i	i	?
Cc1ccc(C(=O)CC(=O)c2cc(Cl)ccc2O)cc1	?	?	-3%	i	i	9%[38.3 µM]
CCC1Sc2ccccc2N(CC(=O)NCCC(C)C)C1=O (stereo not given)	-3%	-2%	-3%	i	i	?
Cc1cc2cc(CCNC(=O)c3ccc(S(=O)(=O)N4CCCC4)cc3)c(=O)[nH]c2cc1C	?	?	-7%	/	/	2%
O=C(CSC1=Nc2ccccc2C2CC=NN12)NCc1ccco1 (stereo not given)	?	21µM*	-3%	?	?	5%
COc1ccc(C(=O)/C=C/C(=O)N(CC(=O)NC2CCCCC2)Cc2ccc(F)cc2)c(O)c1	?	?	-5%	16µM*	?	-1%
CCn1cc(Cl)c(C(=O)N2N=C(c3ccc4ccccc4c3)CC2c2ccccc2O)n1 (stereo not given)	?	29%	-3%	?	21µM*	1%
